According to the supplement of paper PMC9334596:
Where “and” joins values, the source holds several entries; their conditions need not be identical. Equal entries are not always repeated. Whole data set: some 5,300 compounds, median “PER2::LUC luminescence relative to vehicle control” near 0.96, cut for the highest 2% near 1.3. The list comes from a sample in which the highest values are over-represented; it also holds similar structures and randomly drawn compounds.

System: mPer2Luc MEF
Test: PER2::LUC luminescence relative to vehicle control (fold of vehicle); higher = higher PER2::LUC reporter signal
Conditions: 10 µM
In short: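 The reported values are PER2::LUC luminescence as fold of vehicle control in mouse embryonic fibroblasts carrying the mPer2Luc reporter. Cells were seeded at ~3000 per well in 384-well plates in DMEM with 10% FBS at 37 °C and 5% CO2, and compounds were added at 10 μM 48 h later. ONE-Glo luminescence was read 24 h and 30 h after treatment.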

Structure (SMILES)	PER2::LUC luminescence (time after treatment 24 h)	PER2::LUC luminescence (time after treatment 30 h)
N=C(N/N=C/c1ccc(Cl)cc1)N/N=C/c1ccc(Cl)cc1	0.996	0.988
O=C(Nc1ncc([N+](=O)[O-])s1)c1ccc([N+](=O)[O-])c(Cl)c1	0.928	1.22
COc1ccc2cc1Oc1ccc(cc1)C[C@@H]1c3cc(c(OC)cc3CCN1C)Oc1c(OC)c(OC)cc3c1[C@H](C2)N(C)CC3	0.674	0.713
CCCC(C(=O)O)c1c(C)nc2ccc(Cl)cc2c1-c1ccccc1 (configuration not stated)	1.02	0.957
COc1ccc(CNc2nc(NCc3ccc(OC)cc3)c3ncn(C(C)C)c3n2)cc1	0.991	1.22
O=C(/C=C/c1ccccc1)c1ccc(O[C@@H]2O[C@H](CO)[C@@H](O)[C@H](O)[C@H]2O)cc1O	1.21	1.27
C[N+](C)(C)C[C@H](O)CC(=O)O	0.959	0.919
O=C(O)c1ccccc1C(=O)Nc1ccc(S(=O)(=O)Nc2nccs2)cc1	0.993	0.892
CCCCC(CC)COC(=O)C=Cc1ccc(OC)cc1 (configuration not stated)	1.09	1.14
O=c1cc(-c2ccccc2)oc2cc(O)c(O)cc12	1.41	1.47
COc1cc(C)c2c(=O)cc(-c3ccccc3)oc2c1	1.64	1.76
CCOC(=O)CCCCCCCCCCCN(C)C(=O)CO[C@H](C)[C@@H](C)OCC(=O)N(C)CCCCCCCCCCCC(=O)OCC	1.2	1.08
CC(=O)OC1CCC2(C)C(=CCC3C2CCC2(C)C(C(C)CCCC(C)C)CCC32)C1 (configuration not stated)	1.04	0.938
CCCCOC(=O)OCCCC	1	1.02
CC[C@H]1OC(=O)C[C@@H](O)[C@H](C)[C@@H](O[C@@H]2O[C@H](C)[C@@H](O)[C@H](N(C)C)[C@H]2O)[C@@H](CCN2CCCCC2)C[C@@H](C)C(=O)/C=C/C(C)=C/[C@@H]1CN1CCCCC1	0.885	0.882
O=C1Nc2cc(Br)ccc2/C1=C1/Nc2ccccc2/C1=N\O	0.773	1.09
COc1cc(/C=C/c2ccc(O)cc2)cc(OC)c1	1.03	0.93
NC(=O)c1cccc(N)c1	1.1	1.01
OC[C@H]1O[C@@H](O[C@H]2[C@H](O)[C@@H](O)C(O)O[C@@H]2CO)[C@H](O)[C@@H](O)[C@H]1O (some centres not stated)	1.03	1.06
Cc1c(OCC(F)(F)F)ccnc1C[S+]([O-])c1nc2ccccc2[nH]1 (configuration not stated)	1.17	1.67
CCCCOC(=O)c1ccc(N)cc1	1.06 and 1.09	1.28 and 1.2

Structure (SMILES)	PER2::LUC luminescence (time after treatment 24 h)	PER2::LUC luminescence (time after treatment 30 h)
COc1cccc(-c2ccc(NC(=O)C3=C(C(=O)O)CCC3)c(F)c2)c1	1.43	1.75
O=c1cc(-c2ccc(O)cc2)oc2ccc(O)cc12	1.72	1.87
OC[C@H]1O[C@H](O[C@H]2C(O)[C@@H](O)[C@@H](OC[C@H]3O[C@@H]4O[C@H]5[C@H](O)[C@@H](O)[C@@H](O[C@H]6[C@H](O)[C@@H](O)[C@@H](O[C@H]7[C@H](O)[C@@H](O)[C@@H](O[C@H]8[C@H](O)[C@@H](O)[C@@H](O[C@H]9[C@H](O)[C@@H](O)[C@@H](O[C@H]%10[C@H](O)[C@@H](O)[C@@H](O[C@H]3[C@H](O)[C@H]4O)O[C@@H]%10CO)O[C@@H]9CO)O[C@@H]8CO)O[C@@H]7CO)O[C@@H]6CO)O[C@@H]5CO)O[C@@H]2CO)[C@H](O)[C@@H](O)[C@@H]1O (some centres not stated)	1.08	1.06
O=C(/C=C/c1ccc(O)cc1)c1ccc(O)cc1O	1.24	1.41
CC(C)(C)OC(=O)N1CCC(OCc2nc(-c3ccncc3)no2)CC1	0.986	0.843
CC(C)CCC[C@@H](C)[C@H]1CC[C@H]2[C@@H]3C=CC4=CC(=O)CC[C@]4(C)[C@H]3CC[C@]12C	0.981	0.927
O=C(O)c1cc(=O)c2cc(Cl)ccc2[nH]1	0.977	0.883
O=c1cnn([C@@H]2O[C@H](CO)[C@@H](O)[C@H]2O)c(=O)[nH]1	1.41	1.5
CC1(C)C2CCC1(C)C(O)C2 (configuration not stated)	1.1	0.997
Clc1ccc(N/N=C(/c2ccccc2)c2ccccn2)nc1	0.832	0.785
CCOc1ccc(Oc2ccc(OCc3cc(F)ccc3F)cc2)c(N)c1	1.03	0.887
FC(F)(F)COB(OCC(F)(F)F)OCC(F)(F)F	0.958	1
CCCCOc1ccc(C(=O)Nc2ccc(F)cc2F)cc1	1.29	1.34
O=C(Nc1ccccc1)C12C=C1C(=NO)c1ccccc1O2 (configuration not stated)	1.08	0.974
c1nc(CC2CCNCC2)c[nH]1	0.32	0.4
Cc1cc(Nc2ccc(NC(=O)c3ccc(Nc4ccnc5ccccc45)cc3)cc2)nc(N)n1	0.945	1
N=C(NC(=O)c1nc(Cl)c(N)nc1N)Nc1ccccc1	1.32	1.39
COc1ccc(-c2cc(=O)c3c(OC)c(OC)c(OC)c(OC)c3o2)cc1OC	0.626	0.784
CC1=CC(=O)C(C(C)C)=C/C1=N/OC(=O)c1ccccc1C	1.11	0.994
C=CC(C1=CC(=O)C(OC)=CC1=O)c1ccc(O)cc1 (configuration not stated)	0.816	0.863
CCCCC(CC)COC(=O)C(C#N)=C(c1ccccc1)c1ccccc1 (configuration not stated)	1.01 and 1.15	1.08 and 1.14

Structure (SMILES)	PER2::LUC luminescence (time after treatment 24 h)	PER2::LUC luminescence (time after treatment 30 h)
CC(C)C[C@H](NC(=O)[C@H](CCC(N)=O)NC(=O)[C@H](CCCCN)NC(=O)[C@H](CCC(N)=O)NC(=O)[C@@H](N)CCC(=O)O)C(=O)N[C@@H](CCC(N)=O)C(=O)O	1.03	0.938
CC1(C)S[C@@H]2[C@H](NC(=O)Cc3ccccc3)C(=O)N2[C@H]1C(=O)O	1.06 and 1.17	1.72 and 0.949
C=C1C[C@@]23CC[C@H]4[C@@](C)(CCC[C@@]4(C)C(=O)O)[C@@H]2CC[C@]1(O)C3	0.886	1.12
O=C(O)Cc1cccc(OCCCN(Cc2cccc(C(F)(F)F)c2Cl)CC(c2ccccc2)c2ccccc2)c1	1.4	1.47
CC(C)CCC[C@@H](C)[C@H]1CC[C@H]2[C@@H]3CC=C4CC(=O)CC[C@]4(C)[C@H]3CC[C@]12C	1.42	1.09
CCCCN(CCCC)C(=O)CN1C[C@H](c2ccc3c(c2)OCO3)[C@@H](C(=O)O)[C@@H]1c1ccc(OC)cc1	2.23	2.08
CC(C)[C@H](NC(=O)CCCCCN1C(=O)C=CC1=O)C(=O)N[C@@H](CCCNC(N)=O)C(=O)Nc1ccc(COC(=O)Oc2ccc([N+](=O)[O-])cc2)cc1	0.958	1.07
C[C@@H]1O[C@@H](O[C@H]2[C@H](Oc3cc(O)c4c(=O)cc(-c5ccc(O)cc5)oc4c3)O[C@H](CO)[C@@H](O)[C@@H]2O)[C@H](O)[C@H](O)[C@H]1O	0.841	0.85
C[Si](C)(C)CCOCn1ccc2c(-c3cn[nH]c3)ncnc21	1.11	1.03
C[C@H](NC(=O)CNC(=O)[C@@H](NC(=O)[C@H](Cc1ccccc1)NC(=O)CNC(=O)CNC(=O)[C@@H](N)Cc1ccccc1)[C@@H](C)O)C(=O)N[C@@H](CCCN=C(N)N)C(=O)N[C@@H](CCCCN)C(=O)N[C@@H](CO)C(=O)N[C@@H](C)C(=O)N[C@@H](CCCN=C(N)N)C(=O)N[C@@H](CCCCN)C(N)=O	1.02	0.922
COc1cc(-c2coc3cc(O[C@@H]4O[C@H](CO)[C@@H](O)[C@H](O)[C@H]4O)c(OC)c(O)c3c2=O)cc(O)c1OC	0.773	1.31
O=C(c1ccc(OCCCc2c[nH]cn2)cc1)C1CC1	1.09 and 1.51	1.33 and 1.29
Cc1cccc(Oc2nc3c(C)cccn3c(=O)c2C=C(C#N)c2nc3ccccc3s2)c1	1	1.04
C[C@@]1(F)[C@H](O)[C@@H](CO)O[C@H]1n1ccc(=O)[nH]c1=O	0.965	0.937
O=C(O)c1ccc2c(c1)nc(Nc1cccc(Cl)c1)c1ccncc12	0.795	1.39
CCCCOc1ccc(OCCCN2CCOCC2)cc1	1.12	1.18
COc1ccc(C(=O)c2ccccc2C(=O)O)c(O)c1	1.19	0.841
Cn1c2ncnc-2c(O)n(C)c1=O	1.14	1.18
COc1cnc(NS(=O)(=O)c2ccc(N)cc2)nc1	0.926	1
O=C1OC(C=Cc2ccccc2)=NC1=Cc1cccnc1	1.03	1.05
CN1C(=O)C[C@H](C(=O)O)[C@H]1c1cccnc1	1.08	1.07

Structure (SMILES)	PER2::LUC luminescence (time after treatment 24 h)	PER2::LUC luminescence (time after treatment 30 h)
O=C(/C=C/c1ccc(O)cc1)CC(=O)/C=C/c1ccc(O)cc1	1.1	1.07
O=C(Oc1ccccc1C(=O)O)c1ccccc1O	1.15 and 0.613	1.16 and 0.995
NC(=O)c1cccc2ncc(-c3ccc(Cl)cc3)nc12	1.12	1.16
CC(C(=O)O)c1ccc2c(c1)CC(=O)c1ccccc1S2 (configuration not stated)	1.05	1.08
COc1cc2ncnc(Nc3cccc(Cl)c3)c2cc1OC	0.991 and 0.715	0.978 and 0.705
CC(C)C1=CC2=CC[C@@H]3[C@](C)(CCC[C@@]3(C)C(=O)O)[C@H]2CC1	1.34	1.15
OCCOCCN1CCN(C(c2ccccc2)c2ccccc2)CC1	0.939	0.9
COc1cc(O)c(C(=O)/C=C/c2ccc(O)c(OC)c2)c(OC)c1	0.871	0.855
O=Nc1c(-c2c(O)[nH]c3cc(Br)ccc23)[nH]c2ccccc12	0.663	0.788
CC(C)(C)c1ccc(-c2nc3ccccc3[nH]2)cc1	0.03	0.034
Cn1cc(-c2ccc3nnc(Sc4ccc5nn(C)cc5c4)n3n2)cn1	0.782	0.785
c1ccc2c(Cc3c[nH]c4ccccc34)c[nH]c2c1	0.956 and 0.816	1.02 and 0.84
O=C(O)c1cccc(-c2noc(-c3ccccc3F)n2)c1	1.69	2.11
COc1ccc(S(=O)(=O)Nc2ccccc2CN(C)C/C=C/c2ccc(Cl)cc2)cc1	1.02 and 0.909	0.939 and 0.913
CN(C)c1ccc2c(c1)OC(N)=C(C#N)C2c1cccc(C(F)(F)F)c1 (configuration not stated)	1.04	1
N[C@H](CC(=O)O)C(=O)O	1.09	1.08
Ic1cccc(/C=N/Nc2nc(N3CCOCC3)nc(N(c3ccccc3)c3ccccc3)n2)c1	1.3	1.15
Cc1cc2nc3c(=O)[nH]c(=O)nc-3n(C[C@H](O)[C@H](O)[C@H](O)COP(=O)(O)O)c2cc1C	1.22	0.887
